{
  "source": "the supplement of paper PMC8728848",
  "binders": {"B1": {"name": "HysACBM (Streptococcus pneumoniae), Q54873 (protein)", "chain": "KNLVENGDFGQTEDGSSPWTGSKAQGWSAWVDQKNSADASTRVIEAKDGAITISSHEKLRAALHRMVPIEAKKKYKLRFKIKTDNKIGIAKVRIIEESGKDKRLWNSATTSGTKDWQTIEADYSPTLDVDKIKLELFYETGTGTVSFKDIELVEVADQLS"}},
  "test_in_all_cases": "glycan array binding signal (z-score within array); higher = stronger binding",
  "settings_in_all_cases": "glycan notation: IUPAC condensed, linker removed",
  "key": {"3dGal(b1-4)Glc": {"target": "3dGal(b1-4)Glc", "how_it_was_run": "(§1)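 The Consortium for Functional Glycomics database supplied 3228 glycan arrays, of which those lacking an available protein sequence were dropped. The binding signal, a within-array Z-score, was averaged across arrays of the same protein sequence and across linkers. Negative scores can be read as non-binding.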"}, "[1]": {"target": "Ara(a1-5)Ara(a1-5)Ara(a1-5)Ara(a1-5)Ara(a1-5)Ara(a1-5)Ara", "how_it_was_run": "as §1"}, "[2]": {"target": "Fuc(a1-2)Gal(b1-3)[Fuc(a1-4)]GlcNAc(b1-3)[Fuc(a1-3)[Gal(b1-4)]GlcNAc(b1-6)]Gal(b1-4)Glc", "how_it_was_run": "as §1"}, "[3]": {"target": "Fuc(a1-3)[3dGal(b1-4)]Glc", "how_it_was_run": "as §1"}, "[4]": {"target": "Fuc(a1-3)[Gal(b1-4)]GlcNAc(b1-3)Gal(b1-4)[Fuc(a1-3)]Glc", "how_it_was_run": "as §1"}, "Gal(a1-4)Gal(b1-4)GlcNAc": {"target": "Gal(a1-4)Gal(b1-4)GlcNAc", "how_it_was_run": "as §1"}, "[5]": {"target": "Gal(b1-3)GalNAc(b1-4)Gal(b1-4)Glc", "how_it_was_run": "as §1"}, "Gal(b1-4)GlcNAc(b1-3)Fuc": {"target": "Gal(b1-4)GlcNAc(b1-3)Fuc", "how_it_was_run": "as §1"}, "[6]": {"target": "Gal(b1-4)GlcNAc(b1-3)Gal(b1-4)Glc", "how_it_was_run": "as §1"}, "Gal(b1-6)GalNAc": {"target": "Gal(b1-6)GalNAc", "how_it_was_run": "as §1"}, "GalNAc(b1-4)Gal(b1-4)Glc": {"target": "GalNAc(b1-4)Gal(b1-4)Glc", "how_it_was_run": "as §1"}, "[7]": {"target": "Glc(a1-4)Glc(a1-4)Glc(a1-4)Glc(a1-4)Glc(a1-4)Glc(a1-4)Glc(a1-4)Glc", "how_it_was_run": "as §1"}, "Glc(a1-6)Glc": {"target": "Glc(a1-6)Glc", "how_it_was_run": "as §1"}, "[8]": {"target": "Glc(a1-6)Glc(a1-4)Glc(a1-4)Glc", "how_it_was_run": "as §1"}, "[9]": {"target": "Glc(a1-6)Glc(a1-6)Glc(a1-6)Glc", "how_it_was_run": "as §1"}, "[10]": {"target": "Glc(a1-6)Glc(a1-6)Glc(a1-6)Glc(a1-6)Glc", "how_it_was_run": "as §1"}, "[11]": {"target": "Glc(b1-6)Glc(b1-6)Glc(b1-6)Glc(b1-6)Glc(b1-6)Glc(b1-6)Glc(b1-6)Glc", "how_it_was_run": "as §1"}, "GlcA(b1-3)Gal": {"target": "GlcA(b1-3)Gal", "how_it_was_run": "as §1"}, "[12]": {"target": "GlcA(b1-3)GlcNAc(b1-4)GlcA(b1-3)GlcNAc(b1-4)GlcA(b1-3)GlcNAc(b1-4)GlcA(b1-3)GlcNAc(b1-4)GlcA(b1-3)GlcNAc(b1-4)GlcA(b1-3)GlcNAc(b1-4)GlcA(b1-3)GlcNAc", "how_it_was_run": "as §1"}, "[13]": {"target": "GlcNAc(b1-2)Man(a1-3)[GlcNAc(b1-2)Man(a1-6)]Man", "how_it_was_run": "as §1"}, "[14]": {"target": "GlcNAc(b1-2)[GlcNAc(b1-4)]Man(a1-3)[GlcNAc(b1-2)[GlcNAc(b1-6)]Man(a1-6)]Man(b1-4)GlcNAc(b1-4)GlcNAc", "how_it_was_run": "as §1"}, "GlcNAc(b1-3)Fuc": {"target": "GlcNAc(b1-3)Fuc", "how_it_was_run": "as §1"}, "[15]": {"target": "GlcNAc(b1-3)[GlcNAc(b1-6)]Gal", "how_it_was_run": "as §1"}, "[16]": {"target": "HexA6S(a1-4)GlcNS6S(a1-4)IdoA2S(a1-4)GlcNS6S(a1-4)IdoA2S(a1-4)GlcNS6S(a1-4)IdoA2S(a1-4)GlcNS6S(a1-4)IdoA2S(a1-4)GlcNS6S(a1-4)IdoA2S(a1-4)GlcNS6S(a1-4)IdoA2S(a1-4)GlcNS6S", "how_it_was_run": "as §1"}, "[17]": {"target": "Kdn(a2-3)Gal(b1-3)GalNAc(b1-4)[Kdn(a2-3)]Gal(b1-4)Glc", "how_it_was_run": "as §1"}, "Kdn(a2-6)Gal": {"target": "Kdn(a2-6)Gal", "how_it_was_run": "as §1"}, "[18]": {"target": "Man(a1-3)Man(a1-6)[Man(a1-3)]Man(b1-4)GlcNAc(b1-4)GlcNAc", "how_it_was_run": "as §1"}, "Neu(a2-6)Gal(b1-4)Glc": {"target": "Neu(a2-6)Gal(b1-4)Glc", "how_it_was_run": "as §1"}, "[19]": {"target": "Neu5Ac(a2-3)4dGal(b1-4)[Fuc(a1-3)]GlcNAc(b1-3)Gal", "how_it_was_run": "as §1"}, "[20]": {"target": "Neu5Ac(a2-3)6dGal(b1-4)[Fuc(a1-3)]GlcNAc(b1-3)Gal", "how_it_was_run": "as §1"}, "[21]": {"target": "Neu5Ac(a2-3)Gal(b1-3)GalNAc6S(b1-4)Gal(b1-4)Glc", "how_it_was_run": "as §1"}, "[22]": {"target": "Neu5Ac(a2-3)Gal(b1-3)GlcNAc(b1-3)[Fuc(a1-3)[Gal(b1-4)]GlcNAc(b1-6)]Gal(b1-4)Glc", "how_it_was_run": "as §1"}, "[23]": {"target": "Neu5Ac(a2-3)Gal(b1-3)[Neu5Ac(a2-6)]GalNAc(b1-4)Gal(b1-4)Glc", "how_it_was_run": "as §1"}, "[24]": {"target": "Neu5Ac(a2-3)Gal(b1-4)[Fuc(a1-3)]Glc", "how_it_was_run": "as §1"}, "[25]": {"target": "Neu5Ac(a2-3)[GalNAc(b1-6)]Gal(b1-4)Glc", "how_it_was_run": "as §1"}, "[26]": {"target": "Neu5Ac(a2-6)Gal(b1-4)GlcNAc(b1-3)[Neu5Ac(a2-6)Gal(b1-4)GlcNAc(b1-6)]Gal(b1-4)Glc", "how_it_was_run": "as §1"}, "Neu5Ac(a2-6)Glc6S": {"target": "Neu5Ac(a2-6)Glc6S", "how_it_was_run": "as §1"}, "Neu5Ac(a2-6)GlcNAc6S": {"target": "Neu5Ac(a2-6)GlcNAc6S", "how_it_was_run": "as §1"}, "[27]": {"target": "Xyl(b1-2)[Man(a1-3)][Man(a1-6)]Man(b1-4)GlcNAc(b1-4)[Fuc(a1-3)]GlcNAc", "how_it_was_run": "as §1"}},
  "note": "This is one part of a sample in which the strongest signals are shown more often than they occur.",
  "data": [
    {"binder": "B1", "values": [
      {"measurement": "glycan array binding signal (z-score)", "setting": "3dGal(b1-4)Glc", "value": -0.091},
      {"measurement": "glycan array binding signal (z-score)", "setting": "[1]", "value": -0.091},
      {"measurement": "glycan array binding signal (z-score)", "setting": "[2]", "value": 0.584},
      {"measurement": "glycan array binding signal (z-score)", "setting": "[3]", "value": -0.091},
      {"measurement": "glycan array binding signal (z-score)", "setting": "[4]", "value": 0.007},
      {"measurement": "glycan array binding signal (z-score)", "setting": "Gal(a1-4)Gal(b1-4)GlcNAc", "value": -0.091},
      {"measurement": "glycan array binding signal (z-score)", "setting": "[5]", "value": 0.174},
      {"measurement": "glycan array binding signal (z-score)", "setting": "Gal(b1-4)GlcNAc(b1-3)Fuc", "value": 0.281},
      {"measurement": "glycan array binding signal (z-score)", "setting": "[6]", "value": -0.091},
      {"measurement": "glycan array binding signal (z-score)", "setting": "Gal(b1-6)GalNAc", "value": -0.064},
      {"measurement": "glycan array binding signal (z-score)", "setting": "GalNAc(b1-4)Gal(b1-4)Glc", "value": 0.321},
      {"measurement": "glycan array binding signal (z-score)", "setting": "[7]", "value": 0.776},
      {"measurement": "glycan array binding signal (z-score)", "setting": "Glc(a1-6)Glc", "value": -0.091},
      {"measurement": "glycan array binding signal (z-score)", "setting": "[8]", "value": -0.059},
      {"measurement": "glycan array binding signal (z-score)", "setting": "[9]", "value": -0.091},
      {"measurement": "glycan array binding signal (z-score)", "setting": "[10]", "value": -0.091},
      {"measurement": "glycan array binding signal (z-score)", "setting": "[11]", "value": -0.091},
      {"measurement": "glycan array binding signal (z-score)", "setting": "GlcA(b1-3)Gal", "value": 0.267},
      {"measurement": "glycan array binding signal (z-score)", "setting": "[12]", "value": 21.5},
      {"measurement": "glycan array binding signal (z-score)", "setting": "[13]", "value": -0.091},
      {"measurement": "glycan array binding signal (z-score)", "setting": "[14]", "value": 0.264},
      {"measurement": "glycan array binding signal (z-score)", "setting": "GlcNAc(b1-3)Fuc", "value": -0.05},
      {"measurement": "glycan array binding signal (z-score)", "setting": "[15]", "value": -0.091},
      {"measurement": "glycan array binding signal (z-score)", "setting": "[16]", "value": -0.091},
      {"measurement": "glycan array binding signal (z-score)", "setting": "[17]", "value": -0.091},
      {"measurement": "glycan array binding signal (z-score)", "setting": "Kdn(a2-6)Gal", "value": -0.091},
      {"measurement": "glycan array binding signal (z-score)", "setting": "[18]", "value": -0.091},
      {"measurement": "glycan array binding signal (z-score)", "setting": "Neu(a2-6)Gal(b1-4)Glc", "value": 0.823},
      {"measurement": "glycan array binding signal (z-score)", "setting": "[19]", "value": -0.091},
      {"measurement": "glycan array binding signal (z-score)", "setting": "[20]", "value": -0.045},
      {"measurement": "glycan array binding signal (z-score)", "setting": "[21]", "value": -0.091},
      {"measurement": "glycan array binding signal (z-score)", "setting": "[22]", "value": -0.091},
      {"measurement": "glycan array binding signal (z-score)", "setting": "[23]", "value": -0.054},
      {"measurement": "glycan array binding signal (z-score)", "setting": "[24]", "value": -0.091},
      {"measurement": "glycan array binding signal (z-score)", "setting": "[25]", "value": -0.091},
      {"measurement": "glycan array binding signal (z-score)", "setting": "[26]", "value": -0.091},
      {"measurement": "glycan array binding signal (z-score)", "setting": "Neu5Ac(a2-6)Glc6S", "value": -0.091},
      {"measurement": "glycan array binding signal (z-score)", "setting": "Neu5Ac(a2-6)GlcNAc6S", "value": -0.091},
      {"measurement": "glycan array binding signal (z-score)", "setting": "[27]", "value": -0.091}
    ]}
  ]
}
